The entries come from a sample that favours hits as a whole.
Pf Dd2 inh – Plasmodium falciparum Dd2 growth inhibition | P. falciparum Dd2 growth, SYBR Green, 72 h | Potency, µM (doses to about 28.9 µM), most hits filed as inhibitors | actives 4.3% (n = 120,000) | AID 1347417; active = well fitted inhibition curve with a large enough effect; also: nearly all actives have a fitted effect of over 65% in size
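Readout: SYBR Green fluorescence, 485 nm excitation, 535 nm emission, after ~16 h lysis at 37C. Before that, Dd2-infected red cells (2.5% hematocrit) grew 72 h with compound, 29 uM top final concentration.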
Hits are given with their value; i = inactive; [ ] = another dose, or the depositor's remark.

SMILES	Pf Dd2 inh
CN(C1CCCCC1)S(=O)(=O)c1ccc2c(c1)c(=O)c(C(=O)NCc1ccc(F)cc1)cn2C	i
O=C(CCc1ccccc1)N1CCC2(CC1)CC(OCC1CC1)CCO2 (centres undefined)	i
CCOc1ccc(CNC(=O)c2cc(=O)[nH]c3ccc(S(=O)(=O)N4CCCC4)cc23)cc1	i
Cc1ccc(C(CC(=O)N2CCc3ccccc3C2)c2cn(C)c3ccccc23)cc1 (centres undefined)	i
CN1CCN(c2ccc(-c3noc([C@@H]4CCCN4Cc4ccccc4)n3)cn2)CC1	7.9µM
COC1C(=O)N(CC2CC2)C12CCN(C(=O)C1CC1)CC2 (centres undefined)	i
CCc1ccc(NC(=O)N2CCc3c(c4ccccc4n3C)C2)cc1	i
O=C(NCc1cccnc1)c1nc(-c2ccc(Cl)cc2Cl)c2cnccn12	11µM
CCOc1ccc(C2Cn3nnc(-c4nc(-c5cccnc5)no4)c3CO2)cc1 (centres undefined)	i
COC[C@H]1NC(=O)CC[C@H]1C(=O)Nc1ccc(N2CCOCC2)cc1	i
Cc1cn2nnc(C(=O)NCCc3cccs3)c2c(=O)[nH]1	i
Cc1cc(S(=O)(=O)N2CCCC(Cn3cnc4cccnc43)C2)ccc1Cl (centres undefined)	i
O=C(Cn1cnc2onc(-c3ccc(Cl)cc3)c2c1=O)Nc1ccc(F)cc1	i
CNC(=O)[C@H]1C[C@H](Oc2ccccc2)CN1C(=O)c1cc(-c2ccc(F)cc2)n[nH]1	i
O=C(NCC1(COc2cccnc2)C[C@@H](O)[C@@H](O)C1)C1CC1 (some centres undefined)	7.94µM
CN1CCC(OC2CCN(C(=O)c3ccc(Cl)s3)CC2)CC1	i
COc1ccccc1-c1nnc2n1C(C(=O)NCCc1ccc(Cl)cc1)CC2 (centres undefined)	1.8µM
COc1cccc(CC(=O)N2CCc3nn(C)c(=O)n3CC2)c1	i
CCOC(=O)c1ccccc1Nc1cc(C)nc2nc(-c3ccco3)nn12	10µM
O=c1n(-c2ccncc2)nc2n1CCN(Cc1cccc3ccccc13)C2	i
O=C([C@H]1CNC[C@H](C(=O)N2CCN(c3ccncc3)CC2)C1)N1CCCC1	i
COCc1cc(C[C@@H]2CC[C@H](O)[C@@H](CNC(=O)N3CCOCC3)O2)no1	i
CN(Cc1ccc(C(F)(F)F)cc1)C1CCc2ccccc21 (centres undefined)	i
CCN(CC)S(=O)(=O)c1ccc(NC(=O)Cn2ncc3c([nH]c4ccccc43)c2=O)cc1	i
Cc1ccc(C)c(N2CCN(C(=O)CCC(=O)Nc3ccc4nc(N5CCCCC5)cc(C)c4c3)CC2)c1	i
SMILES	Pf Dd2 inh
Cc1cccc(C(=O)NCc2nnc3cc(-c4nc(C(C)C)no4)ccn23)c1	10µM
O=C(c1cccs1)N1CCOC(CCc2ccccc2)C1 (centres undefined)	i
O=C1CCCN1Cc1noc(-c2cccc(Cl)c2)n1	i
CCOc1ccc(CN2C(=O)c3ccccc3Sc3ccc(C(=O)NCc4ccco4)cc32)cc1	5µM
CC(=O)N1CCC(c2nn(-c3ccccc3)c(=O)[nH]2)CC1	i
COc1ccc(CC(=O)N2[C@@H]3CC[C@H]2CC(NC(=O)c2cnc(C)cn2)C3)cc1Cl (some centres undefined)	i
O=C1NCCOCCN(C(=O)COCc2ccccc2)[C@H]2CCC[C@@H]12	i
CCOc1ccc2c(n1)CCN(C(=O)c1ccccc1OC)C2	i
O=C(O)C1CCc2nc(N3CCN(C(=O)C4CCC4)CC3)sc2C1 (centres undefined)	i
O=C(COc1ccccc1)Nc1ccc([C@@H](O)[C@H]2COCC(=O)N2CCCc2ccccc2)cc1	7.9µM
CCCn1cnc2c1CN(S(=O)(=O)c1cccc(C(F)(F)F)c1)[C@H](C(=O)OC)C2	i
N#Cc1cccc(-c2cn3c(n2)N(C(=O)c2ccncc2)CCC3)c1	i
CC1CCN(c2ccc(NC(=O)c3cccc(Cl)c3)cc2C(=O)O)CC1	i
COc1ccc(-n2nc(C(=O)Nc3ccc(Br)cc3C)c3c4ccccc4n(C)c3c2=O)cc1	i
CCOc1ccccc1CNC(=O)c1noc(-c2ccc(C)cc2)n1	i
COc1ccc(CN2CC[C@@](C)(O)[C@H](N3CCCC3)C2)cc1	i[5.79 µM]
CN(C)Cc1nnc(C2CC(NC(=O)c3ccc4nccn4c3)C2)n1C (centres undefined)	i
CCc1nnc2ccc(NC(C)C)nn12	i
Cc1ccc2c(n1)N(C)[C@H](CO)CCN(Cc1ccncc1)C2	i
CCN(CC)S(=O)(=O)c1ccc(C(=O)NCCSc2c(-c3ccc(F)cc3)[nH]c3ccccc23)cc1	6.3µM
O=C(Nc1cc(Cl)ccc1Cl)c1ccc2c(c1)N(Cc1cccc(Cl)c1)C(=O)c1ccccc1S2=O (centres undefined)	3.98µM
Cc1c(C)n(Cc2ccccc2)c2ccc(C(=O)NC(C)c3ccccc3)cc12 (centres undefined)	i
CC(=O)NCCC(=O)N1Cc2ccccc2CC2(CCCN2CC2CCCCC2)C1 (centres undefined)	8.9µM
N#Cc1cccc(CN2CC3(COCC(=O)N(Cc4cccc(OC(F)(F)F)c4)C3)C2)c1	i
CCOC(=O)c1cccc(Nc2nc(C(=O)OCC)nc3ccccc23)c1	7.9µM
SMILES	Pf Dd2 inh
CN(CC1(c2ccccc2)CC1(C)C)C(=O)c1cn(C/C=C/c2ccccc2)nn1 (centres undefined)	i
Cc1ccc(C(=O)N[C@H]2CO[C@H]3[C@@H]2OC[C@H]3OC(=O)Nc2ccc(C(C)C)cc2)cc1	i
COc1ccc(-c2nc(C(C)C)nc3c2CCN(C(=O)Nc2ccc(Cl)cc2)CC3)cc1	i
O=C(NCc1ccccc1)c1cnc2n1CCN(CC1CCCC1)CC2	i
N#Cc1ccccc1CN1C(=O)NC(c2cccnc2)(C2CCNCC2)C1=O (centres undefined)	i
CCc1nc2c(NS(=O)(=O)c3cccnc3)cccn2n1	i
Cc1cccc(NC(=O)C(=O)NCC(c2ccc3c(c2)OCO3)N2CCN(c3ccccc3)CC2)c1 (centres undefined)	i
COc1ccccc1C(=O)N1C[C@H](c2nc(-c3ccncc3)no2)[C@@H](C)C1	i
O=C(NCC1(COc2cnccn2)C[C@@H](O)[C@@H](O)C1)C1CC1 (some centres undefined)	i
Cc1ccccc1C(=O)N1CCC(c2nn(Cc3ccccc3)c(=O)[nH]2)CC1	i
COCCCNC(=O)c1ccc2c(c1)N(Cc1ccccc1F)C(=O)c1ccccc1S2=O (centres undefined)	i
COc1ccc(C2c3[nH]c4ccc(OC)cc4c3CCN2C(=O)Nc2ccccc2)cc1 (centres undefined)	6.31µM
CCC(C)NC(=O)C(NC(=O)c1ccc(OC)cc1)C1CCN(C(=O)CC(C)C)CC1 (centres undefined)	i
Cc1ccccc1Cn1c(CN2CCC(C(=O)NCc3ccc(Cl)cc3)CC2)cc2ccccc21	i
COc1ccc(NC(=O)N2CCc3c(C(=O)N(C)C)cccc32)cc1	i
